# Laboratory results as given in PubChem BioAssay (Tox21).
# Where “and” joins values, the source holds several entries; their conditions need not be identical. Equal entries are not always repeated. A number with no mark means an inactive call. Inconclusive results are not listed. Entries that show only a call come without a potency. Calls of active or inactive are those of the source. Unless noted, calls follow the shape of the dose curve; as a rule, active = well fitted curve in the direction sought with a large enough effect in the repeat runs; inconclusive = weak or mixed curves; inactive = no such curve, though single readings can be large; an effect the other way counts as inactive or inconclusive.
# Assays:
# [1] = qHTS assay for small molecule agonists of the p53 signaling pathway (AID 651631; calls by dose curve; also: nearly all actives have a fitted effect of over 15% in size; also: potency is read from the fitted curve at half-maximal effect)
# How it was run: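 Readout was fluorescence from the LiveBLAzer FRET substrate, applied for 2 h at room temperature after 16 h compound exposure at 37 °C. Cells were the p53RE-bla HCT-116 line, with beta-lactamase driven by p53 response elements.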
# [2] = qHTS assay for small molecules that induce genotoxicity in human embryonic kidney cells expressing luciferase-tagged ATAD5 (AID 651632); also: nearly all actives have a fitted effect of over 15% in size; also: potency is read from the fitted curve at half-maximal effect
# How it was run: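 Test compounds were delivered by pin tool onto HEK293T reporter cells (2,000/well) expressing ATAD5 fused to luciferase. After 16 hr at 37C, 5% CO2, Amplite was added for 30 min at room temperature and luminescence was measured.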
# [3] = qHTS assay for small molecule agonists of the p53 signaling pathway - cell viability (AID 651633; calls by dose curve; also: series mostly up to about 83 µM; nearly all actives have a fitted effect of over 30% in size)
# How it was run: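 Viability counter-read: CellTiter-Glo luminescence (30 min, room temperature) in the same p53RE-bla plates. These plates had been exposed to compounds for 16 h at 37 C.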
# [4] = qHTS assay for small molecules that induce genotoxicity in human embryonic kidney cells expressing luciferase-tagged ATAD5 - cell viability (AID 651634; calls by dose curve; also: nearly all actives have a fitted effect of over 25% in size)
# How it was run: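 Quantitative high-throughput format. HEK293T cells expressing ATAD5 fused to luciferase were plated at 2,000 cells/well and treated 15.5 hr with compound versus DMSO. Viability was determined by fluorescent live-cell protease substrate, 30 min at 37C.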
# [5] = qHTS assay for small molecule disruptors of the mitochondrial membrane potential - cell viability (AID 720634; calls by dose curve;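 also: human HepG2 liver cancer cells; series mostly up to about 83 µM; nearly all actives have a fitted effect of over 20% in size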)
# How it was run: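 Same-well counter-screen: following the MMP dye addition, CellTiter-Glo was added to 1 hr compound-treated HepG2 cells and luminescence read after 30 min at room temperature.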
# [6] = qHTS assay to test for compound auto fluorescence at 535 nm (green) in HepG2 cells (AID 720675)
# [7] = qHTS assay to test for compound auto fluorescence at 460 nm (blue) in HEK293 cells (AID 720678)
# How it was run: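 Blue-channel (Ex/Em 405/460 nm) intensity measured in HEK293 cultures after overnight compound exposure at 37C; signal expressed relative to triamterene. Cells plated 2,000 per well in 10% dialyzed FBS medium and allowed 4-5 hr to attach.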
# [8] = qHTS assay to test for compound auto fluorescence at 590 nm (red) in HEK293 cells (AID 720679)
# How it was run: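 Red-channel autofluorescence (Ex/Em 540/590 nm; Rose Bengal sodium reference) was measured after overnight 37C, 5% CO2 exposure of attached HEK293 cells, 2,000 per well in medium with 10% dialyzed FBS.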
# [9] = qHTS assay to test for compound auto fluorescence at 535 nm (green) in HEK293 cells (AID 720680)
# [10] = qHTS assay to test for compound auto fluorescence at 535 nm (green) in HEK293 cell free culture (AID 720682)
# How it was run: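 Compounds were pin-transferred into cell-free DMEM with 10% FBS, and green fluorescence was read at excitation 485 nm and emission 535 nm. Intensities were expressed as fluorescein-equivalent values.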
# [11] = qHTS assay to test for compound auto fluorescence at 590 nm (red) in HEK293 cell free culture (AID 720683)
# How it was run: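 Red-channel autofluorescence of compounds in culture medium (DMEM, 10% FBS), no cells, measured at 540/590 nm. Rose Bengal sodium is the reference fluorophore for equivalence.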
# [12] = qHTS assay to test for compound auto fluorescence at 590 nm (red) in HepG2 cell free culture (AID 720684)
# How it was run: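 No cells present: MEM + 10% FBS only. Compound pinned in, red label read (540/590 nm). Activity = fluorescence equivalent to Rose Bengal sodium.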
# [13] = qHTS assay to test for compound auto fluorescence at 460 nm (blue) in HepG2 cell free culture (AID 720685)
# How it was run: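 Cell-free plates of MEM plus 10% FBS received 23 nL compound or DMSO vehicle; blue-channel (405/460 nm) intensity scored against triamterene as reference fluorophore.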
# [14] = qHTS assay to test for compound auto fluorescence at 535 nm (green) in HepG2 cell free culture (AID 720686)
# [15] = qHTS assay to test for compound auto fluorescence at 460 nm (blue) in HepG2 cells (AID 720687)
# How it was run: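 Blue-channel autofluorescence (Ex/Em 405/460 nm, triamterene-equivalent) was measured after 1 hr compound exposure at 37 C, 5% CO2. Cells were HepG2, plated overnight at 37 C in MEM plus 10% FBS.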
# [16] = biological target: Glucocorticoid receptor (Homo sapiens) (UniProt P04150); assay: qHTS assay to identify small molecule agonists of the glucocorticoid receptor (GR) signaling pathway (AID 720691; active = well fitted activation curve with a large enough effect in the signal ratio in the repeat runs, not every such curve was filed as active; the % refers to the signal ratio)
# How it was run: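 A HeLa cervical cancer line expressing GR and a glucocorticoid response element-driven beta-lactamase gene is treated with compounds for 18 h; LiveBLAzer B/G FRET substrate is then applied and fluorescence read.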
# [17] = biological target: Glucocorticoid receptor (Homo sapiens) (UniProt P04150); assay: qHTS assay to identify small molecule antagonists of the glucocorticoid receptor (GR) signaling pathway (AID 720692; active = well fitted inhibition curve with a large enough effect in the signal ratio in the repeat runs, not every such curve was filed as active; the % refers to the signal ratio)
# How it was run: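 GRE-bla HeLa line, dex-stimulated (5 nM final). Compound exposure 18 h, 37 C. Beta-lactamase FRET read after 2 h RT substrate.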
# [18] = qHTS assay for small molecule disruptors of the mitochondrial membrane potential (AID 720635); also: potency is read from the fitted curve at half-maximal effect
# How it was run: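 Mitochondrial membrane potential tracked with Mito-MPS dye, red aggregates (ex 540/em 590 nm) against green monomers (ex 490/em 535 nm). Compound treatment 1 hr at 37C, dye 30 min in HepG2.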
# [19] = qHTS assay to test for compound auto fluorescence at 460 nm (blue) in HEK293 cell free culture (AID 720681)
# How it was run: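 Blue fluorescence (Ex 405/Em 460 nm, triamterene-equivalent) was read immediately after pin transfer of compound or DMSO into medium (DMEM, 10% FBS) without cells.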
# [20] = qHTS assay to test for compound auto fluorescence at 590 nm (red) in HepG2 cells (AID 720674)
# How it was run: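 We screened compounds on adherent HepG2 cells, incubating them for an hour at 37 C in 5% CO2 before reading emission at 590 nm under 540 nm excitation; values reflect equivalence to Rose Bengal sodium fluorescence.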
# Glucocorticoid receptor (Homo sapiens), sequence (P04150 whole entry, looked up): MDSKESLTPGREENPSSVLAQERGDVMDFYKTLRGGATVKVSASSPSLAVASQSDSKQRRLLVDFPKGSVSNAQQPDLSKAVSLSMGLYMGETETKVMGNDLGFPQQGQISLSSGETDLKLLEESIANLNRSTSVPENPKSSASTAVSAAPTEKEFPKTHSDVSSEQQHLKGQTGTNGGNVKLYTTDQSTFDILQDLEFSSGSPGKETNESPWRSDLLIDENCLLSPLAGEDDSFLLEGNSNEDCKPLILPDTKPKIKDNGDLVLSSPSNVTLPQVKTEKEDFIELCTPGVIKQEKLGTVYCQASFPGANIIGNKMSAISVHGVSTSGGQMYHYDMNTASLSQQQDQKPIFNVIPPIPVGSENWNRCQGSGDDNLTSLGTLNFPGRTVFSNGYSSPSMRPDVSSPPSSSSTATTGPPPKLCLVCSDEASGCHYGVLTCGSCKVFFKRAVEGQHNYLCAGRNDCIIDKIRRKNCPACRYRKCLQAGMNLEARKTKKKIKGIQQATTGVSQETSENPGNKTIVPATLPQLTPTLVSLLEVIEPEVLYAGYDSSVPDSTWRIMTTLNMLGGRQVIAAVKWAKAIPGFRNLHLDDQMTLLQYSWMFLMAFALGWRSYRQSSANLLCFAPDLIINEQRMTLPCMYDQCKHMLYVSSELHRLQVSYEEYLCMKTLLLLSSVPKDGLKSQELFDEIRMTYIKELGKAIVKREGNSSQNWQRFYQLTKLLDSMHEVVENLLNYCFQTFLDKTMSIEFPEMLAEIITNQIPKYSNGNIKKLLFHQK
smiles,measurement,setting,value
CCCOC(=O)c1ccc(C(=O)OCCC)nc1,Potency,[1],inactive
same,Potency,[2],inactive
same,Potency,[3],inactive
same,Potency,[4],inactive
same,Potency,[5],inactive
same,outcome,[6],inactive
same,Potency,[7],inactive
same,outcome,[8],inactive
same,outcome,[9],inactive
same,outcome,[10],inactive
same,outcome,[11],inactive
same,outcome,[12],inactive
same,Potency,[13],inactive
same,outcome,[14],inactive
same,Potency,[15],inactive
same,Potency,[16],inactive
same,Potency,[17],inactive
C/C=C(\C)C(=O)OCCC(C)CCC=C(C)C (centres undefined),Potency,[1],inactive
same,Potency,[2],inactive
same,Potency,[3],inactive
same,Potency,[4],inactive
same,Potency,[5],inactive
same,Potency,[18],inactive
same,outcome,[6],inactive
same,Potency,[7],inactive
same,outcome,[8],inactive
same,outcome,[9],inactive
same,Potency,[19],inactive
same,outcome,[10],inactive
same,outcome,[11],inactive
same,outcome,[12],inactive
same,Potency,[13],inactive
same,outcome,[14],inactive
same,Potency,[15],inactive
same,Potency,[16],inactive
same,Potency,[17],inactive
CCCCCCCCSCCO,Potency,[1],inactive
same,Potency,[2],inactive
same,Potency,[3],inactive
same,Potency,[4],inactive
same,Potency,[5],inactive
same,Potency,[18],24.3 µM (active)
same,outcome,[20],inactive
same,outcome,[6],inactive
same,Potency,[7],inactive
same,outcome,[8],inactive
same,outcome,[9],inactive
same,Potency,[19],inactive
same,outcome,[10],inactive
same,outcome,[12],inactive
same,Potency,[13],inactive
same,outcome,[14],inactive
same,Potency,[15],inactive
same,Potency,[16],inactive
same,Potency,[17],inactive
O=C(OCCOCCO)c1ccccc1Nc1cccc(C(F)(F)F)c1,Potency,[1],inactive
same,Potency,[2],inactive
same,Potency,[3],inactive
same,Potency,[4],inactive
same,Potency,[5],inactive
same,Potency,[18],inactive
same,"fluorescence, relative to Rose Bengal",[20],-0.199% [at 18.6 µM]
same,"fluorescence, % of fluorescein control",[6],0.199% [at 18.6 µM]
same,"fluorescence, % of fluorescent control",[8],0.0507% [at 18.6 µM]
same,"fluorescence, % of fluorescein",[9],-0.0064% [at 18.6 µM]
same,"fluorescence, % of fluorescent control",[19],-0.158% [at 18.6 µM]
same,activity change,[10],0.0151% [at 18.6 µM]
same,"fluorescence, % of Rose Bengal",[12],-0.0242% [at 18.6 µM]
same,"fluorescence, % of fluorescent control",[13],-0.0111% [at 18.6 µM]
same,"fluorescence, % of fluorescein control",[14],0.0209% [at 18.6 µM]
same,"fluorescence, % of fluorescent control",[15],-0.0068% [at 18.6 µM]
same,Potency,[16],inactive
O=C(CCCCCCC(=O)Nc1ccccc1)NO,Potency,[1],750 nM (active) and 668 nM (active)
same,Potency,[2],2.11 µM (active) and 1.68 µM (active)
same,Potency,[3],inactive
same,Potency,[4],inactive
same,Potency,[5],inactive
same,Potency,[18],inactive
same,outcome,[20],inactive
same,outcome,[6],inactive
same,Potency,[7],inactive
same,outcome,[8],inactive
same,outcome,[9],inactive
same,Potency,[19],inactive
same,outcome,[10],inactive
same,outcome,[11],inactive
same,outcome,[12],inactive
same,Potency,[13],inactive
same,outcome,[14],inactive
same,Potency,[15],inactive
CCCOC(=O)c1ccc(N)cc1,Potency,[1],inactive
same,Potency,[2],inactive
same,Potency,[3],inactive
same,Potency,[4],inactive
same,Potency,[5],inactive
same,Potency,[18],inactive
same,outcome,[20],inactive
same,outcome,[6],inactive
same,outcome,[8],inactive
same,outcome,[9],inactive
same,Potency,[19],inactive
same,outcome,[10],inactive
same,outcome,[11],inactive
same,outcome,[12],inactive
same,Potency,[13],inactive
same,outcome,[14],inactive
same,Potency,[15],inactive
same,Potency,[16],inactive
O=C(O)c1cccc(O)c1,Potency,[1],inactive
same,Potency,[2],inactive
same,Potency,[3],inactive
same,Potency,[4],inactive
same,Potency,[5],inactive
same,outcome,[20],inactive
same,outcome,[6],inactive
same,Potency,[7],inactive
same,outcome,[8],inactive
same,outcome,[9],inactive
same,Potency,[19],inactive
same,outcome,[10],inactive
same,outcome,[11],inactive
same,outcome,[12],inactive
same,Potency,[13],inactive
same,outcome,[14],inactive
same,Potency,[15],inactive
CN1CCN(c2c(F)cc3c(=O)c(C(=O)O)cn4c3c2OCN4C)CC1,Potency,[1],inactive
same,Potency,[2],inactive
same,Potency,[3],inactive
same,Potency,[4],inactive
same,Potency,[5],inactive
same,outcome,[20],inactive
same,outcome,[6],inactive
same,Potency,[7],inactive
same,outcome,[9],inactive
same,Potency,[19],inactive
same,outcome,[10],inactive
same,outcome,[11],inactive
same,outcome,[12],inactive
same,Potency,[13],inactive
same,outcome,[14],inactive
same,Potency,[15],inactive
same,Potency,[16],inactive
Cc1nc2ccccc2s1,Potency,[1],inactive
same,Potency,[2],inactive
same,Potency,[3],inactive
same,Potency,[4],inactive
same,Potency,[5],inactive
same,Potency,[18],inactive
same,outcome,[6],inactive
same,Potency,[7],inactive
same,outcome,[8],inactive
same,outcome,[9],inactive
same,outcome,[10],inactive
same,outcome,[11],inactive
same,outcome,[12],inactive
same,Potency,[13],inactive
same,outcome,[14],inactive
same,Potency,[15],inactive
same,Potency,[16],inactive
COCC(O)CO (centres undefined),Potency,[1],inactive
same,Potency,[2],inactive
same,Potency,[3],inactive
same,Potency,[4],inactive
same,Potency,[5],inactive
same,outcome,[20],inactive
same,outcome,[6],inactive
same,Potency,[7],inactive
same,outcome,[8],inactive
same,outcome,[9],inactive
same,Potency,[19],inactive
same,outcome,[10],inactive
same,outcome,[11],inactive
same,outcome,[12],inactive
same,Potency,[13],inactive
same,outcome,[14],inactive
same,Potency,[15],inactive
same,Potency,[16],inactive
CCCCCCOC(=O)C(C)C,Potency,[1],inactive
same,Potency,[2],inactive
same,Potency,[3],inactive
same,Potency,[4],inactive
same,Potency,[5],inactive
same,outcome,[20],inactive
same,outcome,[6],inactive
same,Potency,[7],inactive
same,outcome,[8],inactive
same,outcome,[9],inactive
same,Potency,[19],inactive
same,outcome,[10],inactive
same,outcome,[11],inactive
same,outcome,[12],inactive
same,Potency,[13],inactive
same,outcome,[14],inactive
same,Potency,[15],inactive
